In PubChem BioAssay (NCATS):
Inconclusive results are not listed. Active and inactive are the calls of the source. Calls follow the shape of the dose curve; as a rule, active = well fitted inhibition curve with a large enough effect; inconclusive = small, poorly fitted or top-dose-only effect; inactive = no such curve, though single readings can be large or run the other way.

Test: Primary fluorescence-based thiol-reactive (MSTI) qHTS assay for identification of artifact compounds. (AID 1845221); also: nearly all actives have a fitted effect of over 65% in size;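 as to activity change, negative = thiol reactive: thiol-reactive compounds lower the probe fluorescence signal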
Conditions: MSTI thiol-reactivity probe, 1 h; series mostly up to 53.8 µM; activity change, negative = thiol reactive: at the top concentration
From the text: PI: Alexander Tropsha Ph.D.
UNC Eshelman School of Pharmacy
University of North Carolina, Chapel Hill, North Carolina
Hits from high-throughput screening (HTS) of chemical libraries are often false positives due to their interference with the assay detection technology. In response to this problem, we generated the largest publicly available library of chemical liabilities and developed a free webtool to predict HTS artifacts, both of which are described herein. More specifically, we generated, curated, and integrated HTS datasets for thiol reactivity, redox activity, and luciferase (firefly and nano) activity. Using these curated datasets, we developed and validated several Quantitative Structure-Interference Relationship (QSIR) models to predict nuisance behavior. […] These models were employed for virtual profiling of the National Center for Advancing Translational Science's (NCATS) in-house library, and 256 compounds for each assay were selected for the experimental validation of nuisance behavior. The BA for these external predictions ranged from 58 to 78% for compounds within the applicability domains of the models. […] The models developed in this study, along with aggregation models previously developed by our group (SCAM Detective) were implemented in "Liability Predictor," an online tool which may be used as part of chemical library design or for triaging HTS hits. Both the models and the curated datasets are publicly available at https://liability.mml.unc.edu/.
SEQUENCE No. (e.g., 1, 2, 3, etc.); […] (e.g., Cells, Incubation, Reagent, etc.); VALUE; DESCRIPTION.
1; Reagent; 4 uL; […].
2; Compounds and control; 16 nL; Kalypsis pin tool (Wako USA) equipped with a 1536-well pin head.
4; Detection; Fluorescence, ViewLux microplate reader, 525 nm excitation, 598 nm emission.
NOTES (numbers refer to Sequence numbers above)
1. Assays determining (E)-2-(4-mercaptostyryl)-1,3,3-trimethyl-3H-indol-1-ium (MSTI) reactivity were performed as previously described in the literature with modifications for the quick identification of compounds reacting with thiol. In brief, 4 uL of MSTI or positive control Acetyl-MSTI (final concentrations of 4 uM and 4 uM, respectively) in assay buffer (2% DMSO in 1X PBS pH 7.4) was dispensed into all wells of a 1536-well assay plate (solid-bottom black plate; Greiner Bio One, Monroe, NC).
2. A Wako Pin-tool (Wako Automation, Richmond, VA) was used to transfer 16 nL of compounds (consisting of 7-plates in qHTS format, final concentration range 18.3 nM to 114 uM) or control MLS001163887 (final concentration range 1.22 nM to 40 uM).
3. Plates were centrifuged (121xg, 15 seconds) and incubated for 1 hour at room temperature protected from light.
4. Samples were read for fluorescence (Ex/Em = 525(20)/598(25) nm) on a ViewLux CCD imager (PerkinElmer). Data were normalized to Acetyl-MSTI (0% activity) and MSTI (100% activity) and the resulting percent inhibition data were fitted to a 4-parameter Hill equation using NCATS in-house software.
Potency is read from the fitted curve at half-maximal effect.

| Compound | activity change, negative = thiol reactive | Potency |
| --- | --- | --- |
| CC(OC1OCCN(Cc2n[nH]c(=O)[nH]2)C1c1ccc(F)cc1)c1cc(C(F)(F)F)cc(C(F)(F)F)c1 (stereo not given) | 73.9% (inactive) | – |
| COc1cc2ncnc(Oc3ccc(CC(=O)Nc4cnn(C(C)C)c4)cc3)c2cc1OC | -23% (inactive) | – |
| O=C(Nc1ccc2[nH]nc(-c3ccncc3)c2c1)[C@@H]1CCN(CC(=O)N2CCN(c3ccc(-c4ncccn4)cc3)CC2)C1 | 32.2% (inactive) | – |
| CN(C)CCOC(C)(c1ccccc1)c1ccc(Cl)cc1 (stereo not given) | 56.7% (inactive) | – |
| COCCNCc1ccc(-c2cc3nccc(Oc4ccc(NC(=O)C5(C(=O)Nc6ccc(F)cc6)CC5)cc4F)c3s2)nc1 | 140% (inactive) | – |
| CCOc1cc(C(C)(C)C)ccc1C1=N[C@@](C)(c2ccc(Cl)cc2)[C@@](C)(c2ccc(Cl)cc2)N1C(=O)N1CCN(CC(=O)N2CCOCC2)CC1 | 18% (inactive) | – |
| CCN(c1cc(-c2ccc(CN3CCOCC3)cc2)cc(C(=O)NCc2c(C)cc(C)[nH]c2=O)c1C)C1CCOCC1 | -7.23% (inactive) | – |
| N#Cc1ccc(Nc2nc(-c3ccc(O)cc3O)cs2)cc1C(F)(F)F | – | 2990 nM (active) |
| CNCc1cc(-c2ccccc2F)n(S(=O)(=O)c2cccnc2)c1 | 32.4% (inactive) | – |
| O=S(=O)(c1ccc(Cl)cc1)N1CCN(c2ccnc3cc(Cl)ccc23)CC1 | 31.4% (inactive) | – |
| C=C1C(=O)OC2CC(C)=C(C(C)CCCOC(C)=O)C(OC(=O)CC(C)CC)C12 (stereo not given) | 0.196% [at 25.6 µM] (inactive) | – |
| COc1ccc(OC)c(-c2ccc(NC(=O)c3ccncc3F)cc2)c1 | 31.8% (inactive) | – |
| Cc1cc(-c2nc3cc(F)ccc3s2)ccc1NC(=O)[C@@H](N)CCCCN | 73.1% (inactive) | – |
| COCC(=O)NC/C=C/c1ccc2ncnc(Nc3ccc(Oc4ccc(C)nc4)c(C)c3)c2c1 | 1.75% (inactive) | – |
| CC(C)[C@@H](c1ccc(C(F)(F)F)cc1CN(Cc1cc(C(F)(F)F)cc(C(F)(F)F)c1)c1nnn(C)n1)N1CCC(C(=O)O)CC1 | 80.5% (inactive) | – |
| CC1CC(=O)C2=C(C1)C1OC1C1(O)C2C(=O)c2cccc(O)c2C1O (stereo not given) | – | 6560 nM (active) |
| C[C@@H](c1ccc2nccn2c1)n1nnc2ncc(-c3cnn(C)c3)nc21 | 54.4% (inactive) | – |
| C[C@@H]1CCCN1CCc1cc2cc(-c3ccc(C#N)cc3)ccc2o1 | 89.8% (inactive) | – |
| COc1c(F)cccc1C(=O)N1C[C@@H](C)CC[C@H]1CNc1ccc(Br)cn1 | 78.2% (inactive) | – |
| CCCCC1CCC(c2nc(-c3ccncc3)no2)CC1 (stereo not given) | 5.02% (inactive) | – |

| Compound | activity change, negative = thiol reactive | Potency |
| --- | --- | --- |
| C/C=C(\C)C(=O)OC1C(C)C2(O)C(C=C(CO)CC3(O)C(=O)C(C)=CC32)C2C(C)(C)C12OC(C)=O (stereo not given) | -5.17% [at 25.6 µM] (inactive) | – |
| N#CC(CCCN1CCN(/N=C/c2cccnc2)CC1)(c1ccccc1)c1ccccc1 | 23.4% (inactive) | – |
| C/C=C/C=C/C=C/C(=O)O[C@@H]1C=C2COC(=O)[C@]2(O)[C@@]2(C)CCCC(C)(C)[C@H]12 | 90.6% [at 25.6 µM] (inactive) | – |
| CC(C)NC(=O)COc1cccc(-c2nc(Nc3ccc4[nH]ncc4c3)c3ccccc3n2)c1 | 38.5% (inactive) | – |
| CCN1CCN(Cc2ccc(NC(=O)c3ccc(C)c(Oc4ncnc5[nH]c(C)cc45)c3)cc2C(F)(F)F)CC1 | 48.8% (inactive) | – |
| C[C@@H]1O[C@@H](O[C@H]2[C@@H]3C=CO[C@@H](O[C@@H]4O[C@H](CO)[C@@H](O)[C@H](O)[C@H]4O)[C@@H]3[C@@]3(CO)O[C@@H]23)[C@H](O)[C@H](OC(=O)/C=C/c2ccccc2)[C@H]1O | 6.56% [at 25.6 µM] (inactive) | – |
| CC(=O)O[C@@H]1CC[C@@]2(C)[C@H](CC[C@@H]3[C@@H]2C[C@H](OC(C)=O)[C@]2(C)[C@@H](C(C)=O)CC[C@@H]32)C1 | 23.7% (inactive) | – |
| CCCCCc1ccc(/C=C/C(=O)Nc2cc(Cl)ccc2C(=O)O)cc1 | 227% (inactive) | – |
| N#Cc1ccc2ncnc(NCCc3ccccc3)c2c1 | 68.1% (inactive) | – |
| CC(C)(Cc1ccccc1)NCC(O)c1ccc(O)c(NS(C)(=O)=O)c1 (stereo not given) | -3.4% (inactive) | – |
| C=C(C)C(=O)OC1CC2(C)OC(=CC2=O)C(=C)CC2OC(=O)C(=C)C12 (stereo not given) | 18.4% (inactive) | – |
| CCC(C)CNCC(=O)N1CCC2SC=CC2C1COc1cccc(C)c1 (stereo not given) | 3.17% (inactive) | – |
| CCC(C)C(=O)O[C@H]1[C@@H](OC(=O)c2ccoc2)C[C@](C)(O)[C@]23OC(C)(C)[C@H](C[C@H](OC(=O)c4ccoc4)[C@]12COC(C)=O)[C@H]3OC(C)=O (stereo not given in full) | -3.3% [at 25.6 µM] (inactive) | – |
| CC1(C)OC[C@H](NC(=O)Nc2ccc(Br)cc2Br)[C@H](c2ccccc2)O1 | 178% (inactive) | – |
| CC(C)(C)NC(=O)[C@H]1CC[C@H]2[C@@H]3CC[C@H]4NC(=O)CC[C@]4(C)[C@H]3CC[C@]12C | 65.5% (inactive) | – |
| CC(C)c1ccc(NC(=O)Cn2cnc3c2c(=O)n(C)c(=O)n3C)cc1 | 49.9% (inactive) | – |
| CN(C)C(=O)Nc1cccc(-c2ccc(N(C)C)cc2)c1 | – | 2670 nM (active) |
| CC(=O)O[C@H]1CC[C@]2(C)[C@H]3CC[C@]4(C)Oc5oc(C)cc(=O)c5C[C@H]4[C@]3(C)CC[C@H]2C1(C)C | 6.51% [at 25.6 µM] (inactive) | – |
| CC(C)c1cc2c(N3CCN(C4=NCC(C)(C)S4)CC3)ncnc2s1 | 35% (inactive) | – |
| CC(C)/C=C1\NC(=O)C(C(C)C)n2c1nc1ccccc1c2=O (stereo not given) | 55.3% (inactive) | – |
